Records with an inconclusive call do not appear. Active and inactive are the calls of the source. Unless noted, calls follow the shape of the full dose curve.
Legend:
[1] = qHTS drug screen for cell cycle checkpoint inhibitors in PARPi-resistant BRCA-mutant ovarian cancer cell lines. (AID 1963452); conditions: PEO1/OlaR viability, CellTiter-Glo luminescence, 96 h, stronger effect = lower value
Outline: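 PEO1, PEO4 and PEO1/OlaR ovarian cancer cells, 600 per well, exposed 96 h at 37C to a dilution series. Viability read by CellTiter-Glo luminescence, normalized to DMSO and empty wells; activity summarized as Z-AUC.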

[2] = Dual reporter qHTS for antagonist of Pregnane X Receptor (hPXR) against the NCATS DSHEA and TCM libraries: Fluorescence Readout (AID 1920061; active = well fitted curve in the direction sought with a large enough effect; also: 0% is about no effect); conditions: PXR dual reporter cells, antagonist mode; series mostly up to 40 µM
Outline: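 Rifampicin-stimulated (2 uM final) hPXR-luciferase HepG2 cells were treated for 24 h with DSNP/TCM substances. Viability came from CellTiter-Fluor fluorescence, reporter activity from ONE-Glo luminescence.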

[3] = qHTS for identification of novel therapeutic agents for treatment of microphthalmiaassociated transcription factor (MiT) renal cell carcinoma (RCC) (AID 1963991); conditions: CellTiter-Glo, 48 h, stronger effect = lower value
Outline: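 Viability of three TFE3-fusion renal carcinoma lines measured by CellTiter-Glo after 48 h treatment with each of 1912 compounds at 11 concentrations. Responses scaled between DMSO (100%) and empty wells (0%) before curve fitting.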

[4] = measured here: PEO1 parental Z-AUC
[5] = TFE3-RCC UOK109 viability, measured here: UOK109 Z-AUC
[6] = TFE3-RCC viability, measured here: UOK124 Z-AUC
[7] = TFE3-RCC viability, measured here: UOK145 Z-AUC

**Q.** Which Z-AUC [1] does the source give for `CCCCCCCCCCCCCC(=O)N[C@H](CO)[C@H](O)c1ccc([N+](=O)[O-])cc1` here?
**A.** 1.33 (inactive)

**Q.** And the Z-AUC [1, 4]?
**A.** 1.09

**Q.** What about the Z-AUC ([1]; measured here: PEO4 Z-AUC) of the same compound?
**A.** 1.02

**Q.** For `C=CC(=O)Nc1cccc(Sc2nc(Nc3ccc(N4CCN(C)CC4)cc3)ncc2Cl)c1`, which Z-AUC [1] is on record?
**A.** -0.713 (inactive)

**Q.** And the Z-AUC [1, 4]?
**A.** 0.0484

**Q.** What about the Z-AUC ([1]; measured here: PEO4 Z-AUC) of the same compound?
**A.** 0.0662

**Q.** What does the source list for `CCN1CCN(c2ccc(Nc3cc(N(C)C(=O)Nc4c(Cl)c(OC)cc(OC)c4Cl)ncn3)cc2)CC1`?
**A.** Z-AUC [1]: 0.0169 (inactive); Z-AUC [1, 4]: -0.00584; Z-AUC ([1]; measured here: PEO4 Z-AUC): 0.0335

**Q.** With `Cc1ccccc1-n1c(Cn2nc(-c3cccc(O)c3)c3c(N)ncnc32)nc2cccc(C)c2c1=O` as the compound, how does the Z-AUC [1] read?
**A.** -1.13 (inactive)

**Q.** What about the Z-AUC [1, 4] of the same compound?
**A.** -0.546

**Q.** And the Z-AUC ([1]; measured here: PEO4 Z-AUC)?
**A.** -0.912

**Q.** Which results are given for `CCCCC(C)(C)[C@H](O)C=C[C@H]1[C@H](O)CC(=O)[C@H]1CC=CCCCC(=O)O`?
**A.** Z-AUC [1]: 0.66 (inactive); Z-AUC [1, 4]: 0.266; Z-AUC ([1]; measured here: PEO4 Z-AUC): 0.726

**Q.** Which Z-AUC [1] does the source give for `CNC(=O)c1ccc2c(C(=Nc3cccc(CN(C)C)c3)c3ccccc3)c(O)[nH]c2c1` here?
**A.** -0.0393 (inactive)

**Q.** What about the Z-AUC [1, 4] of the same compound?
**A.** 0.42

**Q.** And the Z-AUC ([1]; measured here: PEO4 Z-AUC)?
**A.** 0.638

**Q.** Which Z-AUC [1] does the source give for `N#Cc1ccc(Oc2ccc3c(c2)COB3O)cc1` here?
**A.** 0.18 (inactive)

**Q.** What about the Z-AUC [1, 4] of the same compound?
**A.** 0.583

**Q.** What about the Z-AUC ([1]; measured here: PEO4 Z-AUC) of the same compound?
**A.** 0.594

**Q.** With `CCOc1ccccc1N=Nc1c(C)[nH]n(-c2nc(-c3ccccc3)cs2)c1=O` as the compound, how does the Z-AUC [1] read?
**A.** 1.3 (inactive)

**Q.** What about the Z-AUC [1, 4] of the same compound?
**A.** 1.25

**Q.** What about the Z-AUC ([1]; measured here: PEO4 Z-AUC) of the same compound?
**A.** 1.22

**Q.** For `O=C1CN2Cc3c(ccc(Cl)c3Cl)N=C2N1`, which Z-AUC [1] is on record?
**A.** -0.36 (inactive)

**Q.** What about the Z-AUC [1, 4] of the same compound?
**A.** 0.71

**Q.** And the Z-AUC ([1]; measured here: PEO4 Z-AUC)?
**A.** 0.69

**Q.** With `NS(=O)(=O)c1ccc(Nc2nc(OCC3CCCCC3)c3[nH]cnc3n2)cc1` as the compound, how does the Z-AUC [1] read?
**A.** -1.43 (inactive)

**Q.** What about the Z-AUC [1, 4] of the same compound?
**A.** -0.91

**Q.** And the Z-AUC ([1]; measured here: PEO4 Z-AUC)?
**A.** -1.12

**Q.** What does the source list for `CN1c2ccccc2C(=O)N2CCc3c([nH]c4ccccc34)C21` (stereo unspecified)?
**A.** Z-AUC [1]: 0.807 (inactive); Z-AUC [1, 4]: -0.272; Z-AUC ([1]; measured here: PEO4 Z-AUC): -0.128

**Q.** Which results are given for `NC1(C(=O)N[C@@H](CCO)c2ccc(Cl)cc2)CCN(c2ncnc3[nH]ccc23)CC1`?
**A.** Z-AUC [1]: -0.465 (inactive); Z-AUC [1, 4]: 0.588; Z-AUC ([1]; measured here: PEO4 Z-AUC): 0.532

**Q.** With `Cc1cccc(Nc2nc(N[C@@H]3CCCC[C@H]3N)ncc2C(N)=O)c1` as the compound, how does the Z-AUC [1] read?
**A.** -0.597 (inactive)

**Q.** What about the Z-AUC [1, 4] of the same compound?
**A.** -0.615

**Q.** What about the Z-AUC ([1]; measured here: PEO4 Z-AUC) of the same compound?
**A.** -0.03

**Q.** With `CCN(CC)CCCCNc1nc2cc(Cl)c(Cl)cc2nc1-c1ccc(-c2cccs2)s1` as the compound, how does the Z-AUC [1] read?
**A.** 2.01 (inactive)

**Q.** What about the Z-AUC [1, 4] of the same compound?
**A.** 0.897

**Q.** What about the Z-AUC ([1]; measured here: PEO4 Z-AUC) of the same compound?
**A.** 0.59

**Q.** With `CC[C@H](CC#N)OC(=O)N[C@@H](C)c1cccc(NC(=O)Nc2ccc(-c3cnco3)c(OC)c2)c1` as the compound, how does the Z-AUC [1] read?
**A.** 0.186 (inactive)

**Q.** And the Z-AUC [1, 4]?
**A.** -0.393

**Q.** And the Z-AUC ([1]; measured here: PEO4 Z-AUC)?
**A.** -0.852

**Q.** What does the source list for `CCc1cccc(CC)c1NC(=O)N1Cc2[nH]nc(NC(=O)c3ccc(N4CCN(C)CC4)cc3)c2C1`?
**A.** Z-AUC [1]: -0.0238 (inactive); Z-AUC [1, 4]: 0.421; Z-AUC ([1]; measured here: PEO4 Z-AUC): -0.125

**Q.** For `CNC(=O)c1cc(Oc2ccc(NC(=O)Nc3ccc(Cl)c(C(F)(F)F)c3)c(F)c2)ccn1`, which Z-AUC [1] is on record?
**A.** 0.96 (inactive)

**Q.** What about the Z-AUC [1, 4] of the same compound?
**A.** 0.462

**Q.** What about the Z-AUC ([1]; measured here: PEO4 Z-AUC) of the same compound?
**A.** 0.496

**Q.** Which Z-AUC [1] does the source give for `CNC(=O)[C@H](Cc1ccccc1)NC(=O)[C@H](CC(C)C)[C@H](CSc1cccs1)C(=O)NO` here?
**A.** -0.0435 (inactive)

**Q.** What about the Z-AUC [1, 4] of the same compound?
**A.** -0.157

**Q.** And the Z-AUC ([1]; measured here: PEO4 Z-AUC)?
**A.** 0.653

**Q.** Which results are given for `OC[C@H]1O[C@@H](OCCc2ccc(O)cc2)[C@H](O)[C@@H](O)[C@H]1O`?
**A.** outcome [2]: inactive; z-score [3, 5]: 0.167; z-score [3, 6]: 0.0834; z-score [3, 7]: -0.171

**Q.** Which results are given for `c1ccc(-c2oc3ncnc(NC[C@@H]4CCCO4)c3c2-c2ccccc2)cc1`?
**A.** Z-AUC [1]: -1.81 (inactive); Z-AUC [1, 4]: -0.438; Z-AUC ([1]; measured here: PEO4 Z-AUC): -1.2

**Q.** Which results are given for `Cn1cc(-c2ccc3nnc(Sc4ccc5ncccc5c4)n3n2)cn1`?
**A.** Z-AUC [1]: 1.3 (inactive); Z-AUC [1, 4]: 1.65; Z-AUC ([1]; measured here: PEO4 Z-AUC): 1.9

**Q.** What does the source list for `CC(C)C[C@@H](C(=O)N[C@H](C(=O)OC1CCCC1)c1ccccc1)[C@H](O)C(=O)NO`?
**A.** Z-AUC [1]: -0.457 (inactive); Z-AUC [1, 4]: -0.511; Z-AUC ([1]; measured here: PEO4 Z-AUC): -0.774

**Q.** For `NC[C@H]1O[C@H](O[C@@H]2[C@@H](O)[C@@H](O[C@H]3O[C@H](CO)[C@@H](O)[C@H](N)[C@@H]3O)[C@H](N)C[C@@H]2N)[C@H](O)[C@@H](O)[C@H]1O`, which Z-AUC [1] is on record?
**A.** 1.2 (inactive)

**Q.** And the Z-AUC [1, 4]?
**A.** 0.776

**Q.** And the Z-AUC ([1]; measured here: PEO4 Z-AUC)?
**A.** 0.763

**Q.** Which Z-AUC [1] does the source give for `COc1ccc(-c2oc3c(CC=C(C)C)c(O)cc(O)c3c(=O)c2O)cc1` here?
**A.** 0.707 (inactive)

**Q.** What about the Z-AUC [1, 4] of the same compound?
**A.** 0.584

**Q.** What about the Z-AUC ([1]; measured here: PEO4 Z-AUC) of the same compound?
**A.** 0.876

**Q.** Which Z-AUC [1] does the source give for `NCc1c[nH]c(=S)n1[C@H]1CCc2c(F)cc(F)cc2C1` here?
**A.** -0.555 (inactive)

**Q.** What about the Z-AUC [1, 4] of the same compound?
**A.** -0.422

**Q.** What about the Z-AUC ([1]; measured here: PEO4 Z-AUC) of the same compound?
**A.** -0.786

**Q.** With `CN(C)N=Nc1nc[nH]c1C(N)=O` as the compound, how does the Z-AUC [1] read?
**A.** 1.39 (inactive)

**Q.** What about the Z-AUC [1, 4] of the same compound?
**A.** 0.491

**Q.** And the Z-AUC ([1]; measured here: PEO4 Z-AUC)?
**A.** 0.792

**Q.** What does the source list for `CN1N=C(N)c2cn([C@@H]3O[C@H](COP(=O)(O)O)[C@@H](O)[C@@H]3O)c3ncnc1c23`?
**A.** Z-AUC [1]: -0.375 (inactive); Z-AUC [1, 4]: -0.488; Z-AUC ([1]; measured here: PEO4 Z-AUC): -0.707

**Q.** With `CC(C)(CO)[C@@H](O)C(=O)NCCC(=O)O` as the compound, how does the outcome [2] read?
**A.** inactive

**Q.** What about the Z-AUC [1] of the same compound?
**A.** -0.0324 (inactive)

**Q.** What about the Z-AUC [1, 4] of the same compound?
**A.** 0.0769

**Q.** What about the Z-AUC ([1]; measured here: PEO4 Z-AUC) of the same compound?
**A.** 0.104

**Q.** What about the z-score [3, 5] of the same compound?
**A.** 1.12

**Q.** And the z-score [3, 6]?
**A.** 0.429

**Q.** And the z-score [3, 7]?
**A.** -0.0311

**Q.** Which results are given for `CN1CCN(c2ncc(-c3cc(Cl)cc(Cl)c3Cl)c(N)n2)CC1`?
**A.** Z-AUC [1]: -0.667 (inactive); Z-AUC [1, 4]: -0.953; Z-AUC ([1]; measured here: PEO4 Z-AUC): -0.943

**Q.** With `CC(C)(O)CC(=O)NCCn1ccc2ncnc(Nc3ccc(Oc4cccc(C(F)(F)F)c4)c(Cl)c3)c21` as the compound, how does the Z-AUC [1] read?
**A.** 0.0129 (inactive)

**Q.** And the Z-AUC [1, 4]?
**A.** -0.0981

**Q.** And the Z-AUC ([1]; measured here: PEO4 Z-AUC)?
**A.** -0.515

**Q.** What does the source list for `CC1=C[C@@H]2[C@@H]([C@@H](O)C[C@@]3(C)[C@H]2C[C@@H](C)[C@]3(O)C(=O)CO)[C@@]2(C)Cc3cnn(-c4ccccc4)c3C=C12`?
**A.** Z-AUC [1]: -1.56 (inactive); Z-AUC [1, 4]: -0.109; Z-AUC ([1]; measured here: PEO4 Z-AUC): -1.25

**Q.** Which Z-AUC [1] does the source give for `N#CC(c1ccnc(NCCc2cccnc2)n1)c1nc2ccccc2s1` (stereo unspecified) here?
**A.** 1.07 (inactive)

**Q.** And the Z-AUC [1, 4]?
**A.** 0.451

**Q.** What about the Z-AUC ([1]; measured here: PEO4 Z-AUC) of the same compound?
**A.** 0.404
